Bioassay records (PubChem BioAssay)
A selection: hits, their analogues and other compounds. The true share with any hit is near 5.7%.
KB-V1 cytotox: qHTS assay for MDR1-selective chemotherapeutics: Primary screen using the drug-selected MDR subline cells KB-V1 | KB-V1 MDR cells viability, CellTiter-Glo, 72 h | 400,000 compounds, 3.4% hits | AID 1347076, 2019 | Potency, µM (titrated, usually from 46.1 µM), usual class: cytotoxic; further: potency means the concentration at half of the fitted maximal effect; nearly all actives have a fitted effect of over 60% in size
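Luminescent ATP read-out (CellTiter-Glo, 10 min) measures survival of drug-selected KB-V1 MDR cells after 72 h, 37 degrees C compound exposure. Medium: phenol-red-free DMEM, 10% FBS. Values from fitted concentration-response curves.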
Giardia kill: Small Molecules that selectively kill Giardia lamblia: qHTS | Giardia lamblia trophozoite viability | activity change, % at 7.66 µM, hits read low | 340,000 compounds, 0.15% hits; in the data active means activity change below about -80%; inconclusive means between about -30% and that limit;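 further: parasites exposed to compound for two days anaerobically before the ATP read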
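Viability, read as ATP luminescence: trophozoites at 100 cells/well, compound added, 48 hrs anaerobic at 37 deg C, then 15-30 min room-temperature development before reading.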
Nrf2 inh: Nrf2 qHTS screen for inhibitors; A549 ARE-Fluc reporter, luciferase luminescence, 18-24 h; Potency, µM (doses to about 46 µM), inactives show at the top dose activity change, negative = inhibition, usual class: inhibitors; 360,000 compounds, 2.1% hits; AID 504444, 2011; further: potency means the concentration at half of the fitted maximal effect; nearly all actives have a fitted effect of over 60% in size
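Quantitative HTS in A549 cells stably bearing an antioxidant response element-firefly luciferase construct. Inhibition of Nrf2-driven transcription was scored by luminescence after 18-24 h of compound exposure at 37 °C.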
A549 tox: Nrf2 qHTS screen for inhibitors: counterscreen for cytotoxicity | A549 ARE-Fluc cells, CellTiter-Fluor viability, 18-24 h | Potency, µM (series often up to 46 µM), inactives show at the top dose activity change, negative = cytotoxicity, actives largely listed as inhibitors | 390,000 compounds, 0.16% hits; further: potency means the concentration at half of the fitted maximal effect
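Cytotoxicity counterscreen: CellTiter-Fluor fluorescence was measured in A549 ARE_Fluc cells after 18-24 h of compound exposure in a concentration series. The subsequent BugLite luminescent read reports ARE-luciferase activity.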
KB-3-1 tox: qHTS assay for MDR1-selective chemotherapeutics: Primary screen using the parental adenocarcinoma cell KB-3-1. KB-3-1 viability, CellTiter-Glo ATP luminescence, 72 h. Potency, µM (series often up to 46.1 µM), usual class: cytotoxic. 400,000 compounds, 1.4% hits; further: potency means the concentration at half of the fitted maximal effect; nearly all actives have a fitted effect of over 60% in size
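Viability of parental KB-3-1 cells, measured by CellTiter-Glo luminescence, followed a 72 h incubation at 37 °C with pinned compounds in phenol-red-free DMEM containing 10% FBS.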
PI4K2A inh: qHTS for small molecular inhibitors of PI4K2A. Phosphatidylinositol 4-kinase type 2-alpha (Homo sapiens), Q9BTU6. purified PI4K2A, ADP-Glo luminescence, 1 h; hits give low values. activity change, negative = inhibition, % at 76.9 µM. 420,000 compounds, 0.13% hits. AID 1346378, 2018; in the data active means activity change below about -50%; inconclusive means mostly about -30% to -49%;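 further: -100% = wells without enzyme as full effect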
Target sequence (Q9BTU6 whole entry, looked up): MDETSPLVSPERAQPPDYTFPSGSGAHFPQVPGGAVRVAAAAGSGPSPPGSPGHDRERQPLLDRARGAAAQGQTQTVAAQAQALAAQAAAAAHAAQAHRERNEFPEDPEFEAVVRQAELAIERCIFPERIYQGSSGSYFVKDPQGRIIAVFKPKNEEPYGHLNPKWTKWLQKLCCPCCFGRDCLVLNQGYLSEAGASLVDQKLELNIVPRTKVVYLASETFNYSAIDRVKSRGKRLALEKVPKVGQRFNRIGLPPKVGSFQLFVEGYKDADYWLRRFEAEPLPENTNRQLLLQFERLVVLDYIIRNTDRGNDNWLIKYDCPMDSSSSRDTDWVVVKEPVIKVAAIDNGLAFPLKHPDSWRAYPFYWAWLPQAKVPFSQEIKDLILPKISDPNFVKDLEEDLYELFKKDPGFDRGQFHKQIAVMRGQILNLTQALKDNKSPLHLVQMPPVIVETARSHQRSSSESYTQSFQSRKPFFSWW
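Compounds are screened against recombinant PI4K2A using PI as substrate and ATP, the latter dispensed at 300 microM. Reactions run one hour at ambient temperature before ADP-Glo detection; full inhibition defined by wells lacking enzyme.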
* hit, by the source's call; i = inactive; ? = inconclusive; . = no result shown. Unless noted, the call rests on the fitted dose curve; in most records, active means well fitted curve in the direction sought with a large enough effect; inconclusive means small, poorly fitted or top-dose-only effect, or another doubt; inactive means no such curve, though single readings can be large; an effect the other way counts as inactive or inconclusive. Unless noted, on the % scale 0 is the no-effect control and ±100 the full control effect.

SMILES | KB-V1 cytotox | Giardia kill | Nrf2 inh | A549 tox | KB-3-1 tox | PI4K2A inh
Cc1csc2nc3cc(C(N)=O)ccc3c(=O)n12 | ? | 5 | 10% | 11% | i | 3
COc1cccc(Nc2nc(N)nc(-c3oc4ccccc4c3C)n2)c1 | 4.6µM* | 16 | 6% | -18% | ? | -6
COc1ccc(/C=C2/CN(Cc3ccc(OC)cc3OC)C3=NC(c4ccc5ccccc5c4)CC(=O)N32)cc1 (stereo not given) | . | . | . | . | . | 3
c1ccc(CN(CC2=NCCN2)c2ccccc2)cc1 | i | ? | -2% | 2% | i | 2
CCN(C1CCCCC1)S(=O)(=O)CCNC(=O)c1ccccc1 | 4.1µM* | -4 | -1% | -3% | i | -2
CCOC(=O)c1nn(-c2ccc(F)cc2)cc1O | i | 5 | 5% | 1% | i | 6
Cc1ccc(Cl)cc1N1CCN(C(=O)CSc2cc(=O)n(C)c3ccccc23)CC1 | i | . | 16µM* | -10% | i | 3
COc1cccc(N2CCN(C(=O)C3CCCN(S(=O)(=O)c4ccc(Br)s4)C3)CC2)c1 (stereo not given) | i | . | 16µM* | -5% | i | 2
CCOC(=O)c1nc(NNC(=O)c2ccc([N+](=O)[O-])cc2)sc1C | ? | 1 | ? | ? | 18µM* | -11
COc1c(OC(C)=O)ccc(/C=C/c2ccc3cccc(OCc4ccccc4)c3n2)c1[N+](=O)[O-] | ? | -5 | 7% | 2% | 16µM* | 5
C=CCOC(=O)N[C@H](c1ccc(-c2ccccc2)cc1)[C@H](C)/C=C/CC(=O)OC | . | . | . | . | . | 3
Cc1ccc(NC(=S)NNc2ncc(C(F)(F)F)cc2Cl)c(C)c1 | i | -8 | ? | -12% | i | 1
O=C(Nc1nn(Cc2ccc(Cl)cc2)cc1Br)c1ccc(COc2ccccc2Cl)o1 | 16µM* | 3 | . | -15% | ? | 4
Cc1nc(NC2CCCC2)c2nnn(Cc3ccccc3)c2n1 | . | . | . | . | . | -5
O=C(CCn1nnc2ccccc21)Nc1nnc(Cc2ccccc2)s1 | 16µM* | 3 | ? | -3% | i | -4
O=C(Nc1sc2c(c1C(=O)NCc1ccco1)CCCC2)c1ccc2c(c1)OCO2 | 15µM* | -11 | 2% | 18% | i | -4
CCOC(=O)C1CCCN(C(=O)Cn2ncn3c(cc4sc(CC)cc43)c2=O)C1 (stereo not given) | . | . | 1% | 0% | . | -1
CC(=O)N1CCCc2cc(S(=O)(=O)N3CCC(N(C)C(C)C)CC3)ccc21 | i | . | . | 12% | i | 0
CC1(C)CC(=O)C2=C(C1)NC(Nc1nc3ccccc3o1)=NC2c1cccc(F)c1 (stereo not given) | i | 17 | 4% | -1% | i | .
CCN1CCCCC(NC(C)=O)C1=O (stereo not given) | . | . | . | . | . | 0
Cc1sc2ncnc(SCC(=O)c3ccc4c(c3)OCCO4)c2c1-c1ccccc1 | 16µM* | -6 | ? | 4% | i | -4
O=C(COC(=O)c1ccc(Sc2ncn[nH]2)c([N+](=O)[O-])c1)Nc1cccc(Cl)c1F | . | . | . | . | . | 0
Cc1cc(Oc2ccc(N)cn2)cc(C)c1Cl | i | 2 | -5% | 1% | i | -6
CC1=C(Nc2ccc(C(=O)O)cc2)C(=O)c2ccccc2C1=O | i | 3 | 23µM* | ? | ? | -6
CCN(Cc1ccccc1)C(=O)c1ccc(NC(=O)c2ccc(OC)cc2)cc1 | i | 22 | 23µM* | -15% | i | 9
